PubChem BioAssay AID2012 (Sanford-Burnham Center for Chemical Genomics, 2009)
In all, about 290,000 compounds went through this assay and about 2,700 (0.93%) were called active. The sample holds actives, similar compounds and a random draw of the others, so the mix is not that of the screen. No rule for the calls is given here.

Molecular target: Eukaryotic translation initiation factor 4H (Homo sapiens) (UniProt Q15056)
Assay: human eIF4H binding inhibitors, primary screen, translation initiation inhibitor project, biochemical, uHTS, fluorescence polarization (AID 2012);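 also: calls also rest on retests at 20 µM and on dose response follow-up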
Conditions: eIF4H fluorescence polarization binding assay, stronger effect = higher value

Compound | inhibition (at 35 µM) | inhibition (confirmation average, at 20 µM)
Cc1ccc(NC2CCCN(C(=O)CCC3(C)CC3)C2)cc1C (stereo not drawn) | -6.4% (inactive) | 
CC1CCCCN1CCCNc1ccc(C(CC(N)=O)NC(=O)c2ccccc2)cc1[N+](=O)[O-] (stereo not drawn) | -8.3% (inactive) | 
Brc1ccc(CSc2ccc(-c3ccco3)nn2)cc1 | 61% (inactive) | -1.3%
CC(=O)c1ccc(NC(=O)CCc2nnc3ccc(NCc4ccco4)nn23)cc1 | 38.5% (inactive) | 
COc1ccc(OC)c(S(=O)(=O)n2c([N+](=O)[O-])cnc2C)c1 | -9.3% (inactive) | 
CN(CCC1CCOCC1)C(=O)CC1C(=O)NCCN1Cc1cccc(F)c1 (stereo not drawn) | -3.2% (inactive) | 
COc1ccccc1OCc1ccc(C(=O)N2CCN(C)CC2)o1 | 0.9% (inactive) | 
O=C1OC(/C=C/c2ccccc2)=NC/1=C/c1ccco1 | 76.9% (inactive) | 4.3%
CCOc1ccc(C(=O)Nc2c3c(nn2-c2ccccc2)CS(=O)(=O)C3)cc1 | -1.2% (inactive) | 
O=C(CCC(=O)n1ncc2ccccc21)NCc1ccccc1Cl | -5.2% (inactive) | 
COc1ccc(NS(=O)(=O)c2cc(NC(=O)/C=C/c3cc(OC)c(OC)c(OC)c3)ccc2N2CCCCC2)cc1 | -7.6% (inactive) | 
COc1ccc(-c2nn(-c3ccccc3)cc2/C=C2/SC(=S)N(CCCC(=O)O)C2=O)c(C)c1 | 15.2% (inactive) | 
COc1ccc2[nH]c(=O)c(-c3noc(-c4ccc(F)cc4)n3)cc2c1 | 3.8% (inactive) | 
CSc1ccc(/C=N/N2CCN(Cc3ccccc3Cl)CC2)cc1 | 0.6% (inactive) | 
Cc1cc(OC(=O)c2c(Cl)cccc2Cl)nc(C)n1 | -11.4% (inactive) | 
CCS(=O)(=O)N1CCC(N2CCN(c3ccccc3)CC2)CC1 | 7.8% (inactive) | 
Cc1cccc(C(=O)NC(=S)N(C)C2CCCCC2)c1 | -8.7% (inactive) | 
CN1/C(=C\C(=O)c2oc3ccccc3c2N)C(C)(C)c2ccccc21 | -2.5% (inactive) | 
O=C(CC12CC3CC(CC(C3)C1)C2)NCc1ccco1 | -1% (inactive) | 
Cc1[nH]n(C(N)=S)c(=O)c1N=Nc1ccc(Cl)cc1Cl | 13.7% (inactive) | 
O=C(CN1C(=O)C2C3C=CC(C3)C2C1=O)NCCc1ccccc1Cl (stereo not drawn) | -10.5% (inactive) | 
COc1ccc(OC)c(Nc2nc(-c3ccc(O)c(O)c3)cs2)c1 | 65.5% (active) | 
CCC(CC)C(=O)N1CCN(c2cccc(C)c2C)CC1 | -9.8% (inactive) | 
Nc1c(C(=O)c2cccs2)sc2nsc(SCCN3CCCCC3)c12 | 47.9% (inactive) | 

Compound | inhibition (at 35 µM) | inhibition (confirmation average, at 20 µM)
Cc1ccc(NC(=O)c2cccnc2C(=O)Nc2ccc(C)cc2)cc1 | 4% (active) | 65.7%
CN1/C(=C\C=C2\N=C(c3ccc(F)cc3)OC2=O)C(C)(C)c2ccccc21 | 128% (active) | 97%
Cc1ccc(C(=O)Nc2nnc(-c3cccs3)s2)cc1C | -2.7% (inactive) | 
Cc1cccc(NS(=O)(=O)c2ccc(-c3cnc(C4CC4)o3)cc2)c1 | -2.4% (inactive) | 
O=C(O)c1cccc(N2C(=O)Nc3ccccc3N2O)c1 | 1% (inactive) | 
Cc1cccnc1NC(=O)Cn1c(=O)oc2ccccc21 | 4.8% (inactive) | 
COc1ccc(OCc2cc(C(=O)NCC3(C)COC3)no2)c(Cl)c1 | -2.3% (inactive) | 
COc1ccccc1NC(=O)CSc1nnc(C)n1CC1CCCO1 (stereo not drawn) | -1.3% (inactive) | 
O=C(/C=C/Sc1ncn[nH]1)c1ccc(Cl)cc1 | 60.7% (active) | 65.7%
COc1ccccc1C1=Nc2cccc3cccc(c23)N1 | 99.8% (active) | 108%
O=C(NC1CCCC1)C(c1ccc(Cl)cc1)N(C(=O)c1csnn1)C1CC1 (stereo not drawn) | -6.1% (inactive) | 
Cc1ccc(NC(=O)Nc2cccnc2)cc1 | 2.1% (inactive) | 
Fc1cccc(Cl)c1CSc1ccc(-c2ccco2)nn1 | 49.1% (inactive) | 
COc1ccc(Cl)cc1NC(=O)CCS(=O)(=O)c1cc2c(cc1C)NC(=O)CO2 | 3.9% (inactive) | 
COc1ccc(Br)cc1/C=N/NC(=O)c1cccc(S(=O)(=O)N2CCOCC2)c1 | -3.8% (inactive) | 
COCc1ccc(CN2CCC(Oc3ccc(C(=O)NCc4ccccn4)cc3)CC2)o1 | -2.5% (inactive) | 
Cc1ccc(Cl)c(OCC(=O)N2CCc3ccccc3C2)c1 | -9.4% (inactive) | 
Cn1c(-c2ccco2)nc2cc3ccccc3cc21 | 4.9% (inactive) | 
NS(=O)(=O)c1ccc(NC(=S)N2CCCC2)cc1 | 102% (active) | 104%
COc1ccc(-c2nnn(CC(=O)N(CCO)C(C(=O)NC3CCCC3)c3ccc(F)cc3)n2)cc1 (stereo not drawn) | -0.3% (inactive) | 
Cc1cc(C)c(C(N)=O)c(Cl)n1 | 19.4% (active) | 93.1%
COc1ccc(-c2csc(Cc3nc(O)cs3)n2)cc1 | 20.3% (active) | 82.6%
Oc1c(Cl)cc(Cl)c(Cl)c1Cc1c(O)c(Cl)cc(Cl)c1Cl | 51% (active) | 96.3%
Cc1cc2ccccn2c1C(=O)c1cccc(F)c1 | -9.7% (inactive) | 

Compound | inhibition (at 35 µM) | inhibition (confirmation average, at 20 µM)
COc1ccc(C2CC(c3ccc([N+](=O)[O-])cc3)=NN2C(C)=O)cc1 (stereo not drawn) | 2.5% (inactive) | 
Cc1cc2oc(=O)cc(CN(C)Cc3ccc(OC(F)F)cc3)c2cc1Cl | -2.2% (inactive) | 
CCOc1ccc(NC(=O)c2cccc3c2C(=O)N(CC2CCCO2)C3)cc1 (stereo not drawn) | 3% (inactive) | 
O=C(CCc1ccccc1)Nc1ccnn1C1CCN(Cc2ccc(OCCO)cc2)CC1 | 5.2% (inactive) | 
CN(C(=O)COC(=O)c1cc(-c2ccco2)nc2ccccc12)C1CCS(=O)(=O)C1 (stereo not drawn) | 87.9% (active) | 
NS(=O)(=O)c1ccc(CCNC(=O)Nc2ccc(Cl)cc2)cc1 | -4.8% (inactive) | 
CCOC(=O)CSc1nc(N2CCOCC2)c2c(c1C#N)CC(C(C)C)OC2 (stereo not drawn) | -6.3% (inactive) | 
CC(Cc1ccccc1)C(=O)N(C)Cc1ccccc1 (stereo not drawn) | -2.7% (inactive) | 
COc1cc(/C=N/NC(=O)c2cc(C)n(-c3ccc(F)cc3)c2C)cc(OC)c1O | 0.7% (inactive) | 
CCC(=O)Nc1ccc(C(=O)NNC(=O)c2ccc(Cl)cc2)cc1 | 8% (inactive) | 
Cc1cc(C)n(Cc2cnc(N3CCOCC3)s2)n1 | -7.9% (active) | 107%
N/C(=N\OS(=O)(=O)c1cccc([N+](=O)[O-])c1)c1ccncc1 | 73.8% (active) | 88.7%
CC1CCC2(CC1)NC(=O)N(CC(=O)c1ccc3c(c1)OCO3)C2=O (stereo not drawn) | -5.1% (inactive) | 
Cc1ccc(S(=O)(=O)N(CC(=O)Nc2cccnc2)c2ccc(Br)cc2)cc1 | 2% (inactive) | 
COc1cc(OC)c(NC(=O)C2CCCN2C(=O)OCc2ccccc2)cc1Cl (stereo not drawn) | -2% (inactive) | 
O=C(NCCCn1ccnc1)/C(=C\c1ccccc1F)NC(=O)c1ccccc1 | -6.4% (inactive) | 
COc1ccc(/C=N/NC(=O)c2cccc(C(F)(F)F)c2)cc1 | -2.2% (inactive) | 
O=C1OCC2=C1C(c1ccccc1)CC(=O)N2c1cccc(F)c1 (stereo not drawn) | 4.2% (active) | 96.6%
Cc1c2cnn(CC(=O)NCCCN3CC(C)CC(C)C3)c(=O)c2c(C)n1Cc1ccc(Cl)cc1 (stereo not drawn) | -3.1% (inactive) | 
Cc1cc(CNC(=O)C2CCC(=O)N(CCc3ccc(Cl)cc3)C2)no1 (stereo not drawn) | -0.4% (inactive) | 
NS(=O)(=O)c1ccc(NC(=O)COC(=O)c2ccc(Cl)nc2)cc1 | 7.6% (inactive) | 
S=C(NCc1cccs1)Nc1ccc(Cl)cc1 | -10% (inactive) | 
Cc1ccc(OCC(=O)NC(C)c2ccccc2)c([N+](=O)[O-])n1 (stereo not drawn) | -4.1% (inactive) | -2.8%
COc1ccc(CCN(C)C(=O)C23CC4CC(CC(Cl)(C4)C2)C3)cc1OC | -16.6% (inactive) | 

Compound | inhibition (at 35 µM) | inhibition (confirmation average, at 20 µM)
NC(=O)c1c(NC(=O)CSc2nc(N)cc(=O)[nH]2)sc2c1CCCC2 | 15.5% (inactive) | 
CN(C(=O)CCNC(=O)Cn1ccc2ccccc2c1=O)c1ccc(Br)cc1 | 1.5% (inactive) | 
Cc1ccc2[nH]c(=O)c(CN(C)S(=O)(=O)c3cccc4nonc34)cc2c1 | -5.4% (inactive) | 
COc1ccc(C(=O)NC(=S)N2CCCCC2c2cccnc2)cc1OC (stereo not drawn) | 2% (inactive) | 
O=C(CCN1C(=O)[C@@H]2Cc3ccccc3CN2C1=O)NCCc1ccccc1 | 80.7% (active) | 
COc1cc2c(cc1OC)C(C)N(S(=O)(=O)c1cnc(Cl)c(Cl)c1)CC2 (stereo not drawn) | 1.8% (inactive) | 
COc1ccccc1-n1c(-c2cc(-c3ccco3)[nH]n2)n[nH]c1=S | 58% (active) | 74%
COc1ccc(C)cc1-n1nnnc1SCC(=O)c1cc(C)n(Cc2ccco2)c1C | 64.8% (active) | 
COc1cccc(OC)c1C(=O)Nc1c(C(=O)N2CCN(c3ccccn3)CC2)oc2ccccc12 | -10.2% (inactive) | 
CN(C(=O)COC(=O)c1nc(Cl)ccc1Cl)C1CCS(=O)(=O)C1 (stereo not drawn) | 10.5% (inactive) | 
Cc1cc(/C=C2/C(=N)N3C(=NC2=O)SN=C3S(C)(=O)=O)c(C)n1-c1ccccc1 | 93.3% (inactive) | -7.9%
C/C(=C\c1ccco1)C1Nc2cccc3cccc(c23)N1 | 107% (active) | 
Cc1ccc(NC(=O)/C(=C\c2ccccc2)NC(=O)c2ccco2)cc1 | 3.5% (inactive) | 
O=C(N/C(=C\c1ccc([N+](=O)[O-])cc1)C(=O)N1CCOCC1)c1cccc(Br)c1 | 7.9% (inactive) | 
CCOC(=O)c1c(C)[nH]c2c1-c1ccccc1C(=O)C2=O | -11% (inactive) | 
Cc1ccc2nc3c(cc(C(=O)NCCc4ccccc4)c(=N)n3CC3CCCO3)c(=O)n2c1 (stereo not drawn) | 94.7% (active) | 
COc1ccc(OC)c(-n2nnnc2SCC(=O)Nc2cc(C)ccc2OC)c1 | 0% (inactive) | 
CS(=O)(=O)N1CCCC(C(=O)Nc2ccccc2C(F)(F)F)C1 (stereo not drawn) | -2% (inactive) | 
O=C(O)Cn1c(Cc2ccccc2)nc2ccccc21 | -6.9% (inactive) | 
Clc1ccccc1CSc1nnc(-c2ccco2)c(-c2ccco2)n1 | 96.6% (active) | 94.4%
COc1ccc(NC2=CC(=S)NC(C)(C)C2)cc1 | 67.8% (active) | 62.7%
CCOc1ccc(Br)cc1S(=O)(=O)N1CCC(C(=O)O)CC1 | -7.6% (inactive) | 
O=C(Nc1ccc(S(=O)(=O)Nc2ccccn2)cc1)c1ccccc1 | -9.1% (inactive) | 
